Experiment in all cases: NCI-60 one-dose screen, 48 h (100 = growth as untreated, 0 = no growth, -100 = all killed)
One test concerns HCT-15 colon. As to conditions: 10 µM.
The next test deals with SNB-75 CNS. To be noted: 10 µM.
In a further test the test system is SNB-19 CNS. To be noted: 10 µM.
A further test relates to U251 CNS. As to conditions: 10 µM.
The subject of a further test is PC-3 prostate. To be noted: 10 µM.
The next test relates to SK-MEL-5 melanoma. To be noted: 10 µM.
Another test concerns UACC-62 melanoma.
A further test has as its system LOX IMVI melanoma. To be noted: 10 µM.
A further test concerns SK-MEL-28 melanoma. To be noted: 10 µM.
In the next test the test system is EKVX NSCLC. As to conditions: 10 µM.
For the next test, the system named is SN12C renal. As to conditions: 10 µM.
A further test has as its system UO-31 renal. As to conditions: 10 µM.
The next test relates to TK-10 renal.
Another test concerns ACHN renal. As to conditions: 10 µM.
The next test relates to CAKI-1 renal. To be noted: 10 µM.
For the next test, the system named is A498 renal. As to conditions: 10 µM.
A further test deals with SK-MEL-2 melanoma. As to conditions: 10 µM.
The next test relates to MOLT-4 leukemia. As to conditions: 10 µM unless noted.

Several values for one entry are separate records, joined by “and”; a condition that tells them apart may be missing. Equal entries are not always repeated. Compounds without any hit were thinned out: in the full panel of roughly 83,000, 20% have a hit.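 Each cell line was grown in a 96-well plate and treated with one concentration of compound for 48 hours. Values below 10 were considered active.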 Activity calls are given as the source filed them.

Turning to `COc1ccc(C(C#N)=C2C=CC(=NO)C=C2)cc1`, the growth in the test with HCT-15 colon was 91.5% (inactive); with SNB-75 CNS, 91.6% (inactive); in the test on SNB-19 CNS it was 111% (inactive); in the test on U251 CNS, 53.9% (inactive); in the test on PC-3 prostate, 50.4% (inactive); with SK-MEL-5 melanoma it was 80.3% (inactive). Further, the growth with UACC-62 melanoma (10 µM) was 66.3% (inactive); in the test on LOX IMVI melanoma it was 59.5% (inactive); in the test on SK-MEL-28 melanoma, 106% (inactive); in the test with EKVX NSCLC, 125% (inactive); in the test on SN12C renal it was 95.8% (inactive); with UO-31 renal it was 67% (inactive). Also, the growth with TK-10 renal (10 µM) is 12.9% (inactive); in the test on ACHN renal, 78.5% (inactive); with CAKI-1 renal, 93.6% (inactive); in the test on A498 renal it was 114% (inactive).
Regarding `O=C(CCc1ccccc1)ON1C(=S)C(c2ccccc2)(c2ccccc2)N=C1Sc1ccccc1`, the growth in the test with UACC-62 melanoma (100 µM) is 10.7% (inactive) and 0.462% (active); in the test on TK-10 renal (100 µM), 28.6% (inactive) and 7.58% (active).
For the compound `Clc1c(Cl)c(Cl)c2c(nnn2C2CCCO2)c1Cl` (stereo not given), the growth in the test on UACC-62 melanoma (100 µM) is -55.3% (active) and -99.6% (active); in the test on TK-10 renal (100 µM) it was -9.89% (active) and -74.8% (active).
On to `O=C(CNS(=O)(=O)Cc1ccccc1)NNc1ccccc1`, for which the growth was 27.8% (inactive) with HCT-15 colon; 76.8% (inactive) in the test on SNB-75 CNS; 88.3% (inactive) with SNB-19 CNS; 82.7% (inactive) with U251 CNS; 63.2% (inactive) with PC-3 prostate; 47.5% (inactive) in the test with SK-MEL-5 melanoma. For the same compound, the growth in the test on UACC-62 melanoma (10 µM) was 14.9% (inactive); with SK-MEL-28 melanoma it was 94% (inactive); in the test on SK-MEL-2 melanoma it was 97.1% (inactive); in the test with EKVX NSCLC, 53.3% (inactive); in the test on SN12C renal, 75% (inactive); with UO-31 renal, 35.7% (inactive). Also, the growth in the test on TK-10 renal (10 µM) was 90.6% (inactive); with ACHN renal it was 36.7% (inactive); with CAKI-1 renal, 39.8% (inactive); in the test with A498 renal, 108% (inactive); in the test on MOLT-4 leukemia it was 35.4% (inactive).
As to `O=C1c2ccccc2CCC1(Br)Br`, the growth was -57% (active) with HCT-15 colon; 56.6% (inactive) in the test with SNB-75 CNS; 89.4% (inactive) with SNB-19 CNS; 54.5% (inactive) in the test on PC-3 prostate; 32.1% (inactive) in the test with UACC-62 melanoma (10 µM); 56.5% (inactive) in the test with SK-MEL-28 melanoma. Also, the growth in the test on SN12C renal was 28.3% (inactive); with UO-31 renal, 28% (inactive); with TK-10 renal (10 µM), -11% (active); in the test on ACHN renal, -95.2% (active); in the test with CAKI-1 renal, 18.7% (inactive); with A498 renal, 70.8% (inactive).
As to `C=C1N(C)c2ccc(Cl)cc2C1(C)C`, the growth in the test with HCT-15 colon was 106% (inactive); with SNB-75 CNS, 62% (inactive); with SNB-19 CNS, 55.1% (inactive); in the test with U251 CNS, 22.8% (inactive); in the test with PC-3 prostate it was 32.9% (inactive); in the test with SK-MEL-5 melanoma, 90.5% (inactive). For the same compound, the growth in the test on UACC-62 melanoma (10 µM) is 69.5% (inactive); in the test with LOX IMVI melanoma, 51.9% (inactive); in the test on SK-MEL-28 melanoma, 84.5% (inactive); in the test on SK-MEL-2 melanoma it was 101% (inactive); in the test with EKVX NSCLC it was 25.2% (inactive); in the test on SN12C renal, 54.8% (inactive). The growth in the test on UO-31 renal is 78.5% (inactive); with TK-10 renal (10 µM), 83.8% (inactive); in the test with ACHN renal, 94.9% (inactive); in the test with A498 renal it was 84.1% (inactive).
For `N#CC(=S)Nc1cccc(Cl)c1`, the growth in the test on UACC-62 melanoma (100 µM) is 1.5% (active) and -86.8% (active); in the test on TK-10 renal (100 µM), 5.57% (active) and -9.55% (active).
In the case of `Cc1cc(N=C2C=CC(=[N+](C)C)C=C2)c(N)cc1N`, the growth with HCT-15 colon was 109% (inactive); in the test on SNB-75 CNS it was 102% (inactive); in the test on SNB-19 CNS, 87.3% (inactive); in the test with U251 CNS, 93.2% (inactive); with SK-MEL-5 melanoma it was 90% (inactive); with UACC-62 melanoma (10 µM), 89.8% (inactive). Besides, the growth in the test with LOX IMVI melanoma was 79% (inactive); in the test with SK-MEL-28 melanoma it was 103% (inactive); in the test with SK-MEL-2 melanoma, 106% (inactive); with EKVX NSCLC, 85.4% (inactive); in the test on SN12C renal, 88.7% (inactive); in the test with UO-31 renal, 71.5% (inactive). The growth was 106% (inactive) in the test with TK-10 renal (10 µM), 91% (inactive) in the test with ACHN renal, 92.8% (inactive) in the test on CAKI-1 renal and 75.7% (inactive) in the test with A498 renal.
Take `COc1cc(N)ccc1Nc1c2ccccc2nc2ccccc12`: the growth was -10.1% (active) in the test on HCT-15 colon; 91% (inactive) in the test with SNB-75 CNS; 99.7% (inactive) in the test on SNB-19 CNS; 59% (inactive) in the test on PC-3 prostate; 85% (inactive) in the test with SK-MEL-5 melanoma; 89.6% (inactive) in the test on UACC-62 melanoma (10 µM). The growth in the test on LOX IMVI melanoma is -23.6% (active); in the test with SK-MEL-28 melanoma it was 107% (inactive); in the test with SK-MEL-2 melanoma it was 109% (inactive); in the test with SN12C renal it was 81% (inactive); in the test on UO-31 renal it was 50.6% (inactive); with TK-10 renal (10 µM) it was 88.3% (inactive). The growth in the test on ACHN renal is 88.6% (inactive); in the test with CAKI-1 renal, 70.5% (inactive); in the test on A498 renal, 87.3% (inactive).
On to `C=C(C)[C@@H]1CCc2c(O)c(O)c(=O)cc(C)c2C1`, for which the growth in the test on UACC-62 melanoma (100 µM) is -52.3% (active) and -85% (active); in the test on TK-10 renal (100 µM) it was -17% (active) and -96.5% (active).
In the case of `CN(C)CCNc1cccc2sc3ccc(O)cc3c(=O)c12`, the growth is 26.9% (inactive) with HCT-15 colon; 31.8% (inactive) in the test with SNB-75 CNS; 57.4% (inactive) with SNB-19 CNS; 38.7% (inactive) with PC-3 prostate; 44% (inactive) in the test with SK-MEL-5 melanoma; 57.8% (inactive) in the test with UACC-62 melanoma (10 µM). The growth in the test with LOX IMVI melanoma was 18.3% (inactive); in the test with SK-MEL-28 melanoma it was 69.2% (inactive); with SK-MEL-2 melanoma, 64% (inactive); in the test with SN12C renal, 40.4% (inactive); with UO-31 renal it was 20% (inactive); in the test on TK-10 renal (10 µM) it was 58% (inactive). For the same compound, the results for the growth in the test with ACHN renal, in the test with CAKI-1 renal and in the test with A498 renal were 14.9% (inactive), 5.13% (active) and 92.5% (inactive), respectively.

Values taken from PubChem BioAssay (NCI).
